In PubChem BioAssay (EPA / NIEHS):
Results filed as inconclusive are left out. Active and inactive are the calls of the source. Rule for the calls: active = hit-call score of the fitted dose curve at least 0.9, where 1 is the maximum; inconclusive = response in the unintended direction; inactive = score below 0.9.

These compounds were tested against Estrogen receptor (Homo sapiens) (UniProt P03372) (assay: NVS_NR_hER: NovaScreen (NVS) Nuclear Receptor Binding Assay for human Estrogen Receptor (ER) (AID 2283348)).
Estrogen receptor (Homo sapiens), sequence (P03372 whole entry, looked up): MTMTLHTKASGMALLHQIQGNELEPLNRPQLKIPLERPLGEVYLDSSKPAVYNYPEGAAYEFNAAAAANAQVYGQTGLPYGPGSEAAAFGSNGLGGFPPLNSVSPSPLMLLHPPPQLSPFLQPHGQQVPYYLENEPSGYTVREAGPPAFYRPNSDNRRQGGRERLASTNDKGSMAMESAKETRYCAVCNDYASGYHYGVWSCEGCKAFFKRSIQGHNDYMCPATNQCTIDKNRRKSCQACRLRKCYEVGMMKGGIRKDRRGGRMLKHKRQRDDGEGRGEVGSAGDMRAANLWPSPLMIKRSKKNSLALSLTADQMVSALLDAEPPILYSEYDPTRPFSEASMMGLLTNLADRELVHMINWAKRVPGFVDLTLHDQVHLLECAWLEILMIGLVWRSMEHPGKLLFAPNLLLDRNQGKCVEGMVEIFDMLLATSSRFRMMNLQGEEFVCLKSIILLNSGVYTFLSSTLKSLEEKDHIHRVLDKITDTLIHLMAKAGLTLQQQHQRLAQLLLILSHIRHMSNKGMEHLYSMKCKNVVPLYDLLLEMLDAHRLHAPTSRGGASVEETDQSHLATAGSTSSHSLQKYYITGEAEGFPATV
Procedure: NVS_NR_hER is a biochemical, single-readout assay that uses extracted gene-proteins from MCF7 in a cell-free assay. Measurements were taken 18 hours after chemical dosing in a 96-well plate.NVS_NR_hER is one of one assay component(s) measured or calculated from the NVS_NR_hER assay. It is designed to make measurements of radioligand binding, a form of binding reporter, as detected with scintillation counting signals by Lysate-based radiodetection technology.Data from the assay component NVS_NR_hER was analyzed into 1 assay endpoint. This assay endpoint, NVS_NR_hER, was analyzed in the positive analysis fitting direction relative to DMSO as the negative control and baseline of activity. Using a type of binding reporter, loss-of-signal activity can be used to understand changes in the binding as they relate to the gene ESR1. Furthermore, this assay endpoint can be referred to as a primary readout, because the performed assay has only produced 1 assay endpoint. To generalize the intended target to other relatable targets, this assay endpoint is annotated to the nuclear receptor intended target family, where the subfamily is steroidal.
Binding assays used specific radioligands (tritiated, iodinated) with non-radioactive competitive displacement ligands in agonist or antagonist protocols (as indicated) and various reference compounds and inhibitors to titrate specific binding to receptors and transporters. Most enzyme assays (CYPs, kinases, phosphatases, proteases, HDACs) used recombinant protein and specific substrates (fluorescence mostly, some colorimetric and radioactive) and inhibitors, followed by a biochemical separation of substrate and product. All assays for the biochemical HTS were initially run in duplicate at a single concentration (10 uM for CYP450 assays and 25 uM for all others). […] Each assay was run with positive and negative controls, and concurrent controls on every plate. The follow-up (secondary) screen tested active chemical-pairs in concentration series, as well as a few additional assays not tested in the primary screen, some selected negative inactives, and several cases re-run in the concentration series for confirmatory purposes.
CCCCCCCCCCCCCCCCCC(=O)O was tested, and the AC50 was 17.2 µM (active).
In the case of COc1cc(C=O)ccc1O, the AC50 is reported as 38.6 µM (active).
With C[Si]1(C)O[Si](C)(C)O[Si](C)(C)O[Si](C)(C)O1 the outcome was “inactive”.
For C=CCc1ccc(O)c(OC)c1, the outcome was “inactive”.
In the case of CCCCC(CC)COC(=O)CC(C(=O)OCC(CC)CCCC)S(=O)(=O)O (stereo not given), the outcome is reported as “inactive”.
With Cc1cccc(Nc2cc(Cl)nc(SCC(=O)O)n2)c1C the outcome was “inactive”.
In the case of COC(=O)c1ccc(O)cc1, the outcome is reported as “inactive”.
For CC1=C(/C=C/C(C)=C/C=C/C(C)=C/CO)C(C)(C)CCC1, the outcome was “inactive”.
O=C(O)Cc1ccccc1Nc1c(Cl)cccc1Cl was tested, and the outcome was “inactive”.
With Oc1ccc2c(c1)OC[C@@H](N1CCC(O)(c3ccc(F)cc3)CC1)[C@H]2O the outcome was “inactive”.
CCCCCCC(=O)OCC was tested, and the outcome was “inactive”.
For CC(C)(C)c1cc(O)c(C(C)(C)C)cc1O, the outcome was “inactive”.
With C=CCOC(=O)c1ccccc1C(=O)OCC=C the AC50 was 41.4 µM (active).
Cc1oc(-c2ccccc2)nc1CCOc1cccc2c1ccn2CCC(=O)O was tested, and the outcome was “inactive”.
In the case of Cc1nc(-c2ccc3c(c2)CCN(CCC2CCC(NC(=O)/C=C/c4ccc(F)cc4)CC2)CC3)no1 (stereo not given), the outcome is reported as “inactive”.
With O=c1c(O)c(-c2ccc(O)c(O)c2)oc2cc(O)cc(O)c12 the outcome was “inactive”.
With COc1ccc2c(c1)c(CC(=O)O)c(C)n2C(=O)c1ccc(Cl)cc1 the outcome was “inactive”.
With C[C@]12C=CC(=O)C=C1CC[C@@H]1[C@@H]2C(=O)C[C@@]2(C)[C@H]1CC[C@]2(O)C(=O)CO the outcome was “inactive”.
In the case of CCCc1cc(=O)[nH]c(=S)[nH]1, the AC50 is reported as 11.2 µM (active).
CCOc1ccc2c(c1)C(C)=CC(C)(C)N2 was tested, and the AC50 was 39.2 µM (active).
For CC(=O)C(C)=CC1C(C)=CCCC1(C)C (stereo not given), the outcome was “inactive”.
Nc1ccc2c(c1)C(=O)c1ccccc1C2=O was tested, and the outcome was “inactive”.
CCOC(=O)CCC(=O)OCC was tested, and the outcome was “inactive”.
COc1ccc(S(=O)(=O)N2C(=O)[C@@](c3ccccc3OC)(N3C[C@H](O)C[C@H]3C(=O)N(C)C)c3cc(Cl)ccc32)c(OC)c1 was tested, and the outcome was “inactive”.
In the case of CC=Cc1ccc(O)c(OC)c1, the outcome is reported as “inactive”.
